What all share (assay): NCI-60 one-dose screen, 48 h (100 = growth as untreated, 0 = no growth, -100 = all killed)
Common to all, as to settings: 10 µM unless noted

The subject of test [1] is SK-MEL-2 melanoma.
Test [2] relates to EKVX NSCLC.
For test [3], the system named is SN12C renal.
The test system of test [4] is UO-31 renal.
In test [5] the test system is TK-10 renal.
For test [6], the system named is ACHN renal.
Test [7] relates to CAKI-1 renal.
In test [8] the test system is A498 renal.
Test [9] deals with CCRF-CEM leukemia.
Test [10] relates to MOLT-4 leukemia.
The subject of test [11] is SR leukemia.
The subject of test [12] is RPMI-8226 leukemia.
Test [13] has as its system OVCAR-8 ovarian.
In test [14] the test system is OVCAR-5 ovarian.
In test [15] the test system is SK-OV-3 ovarian.
The test system of test [16] is IGROV1 ovarian.
Test [17] relates to OVCAR-3 ovarian.
The test system of test [18] is HS 578T breast.
Test [19] deals with NCI/ADR-RES ovarian.
Test [20] has as its system OVCAR-4 ovarian.

Each structure is given as a SMILES string. This is part of a sample that, as a whole, favours compounds with a hit. Of some 83,000 tested, about 20% had one in any assay.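 96-well plates, one dose, 48 hours. Percent growth reported; active if below 10.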 Values without a mark were called inactive. The source made the active and inactive calls.

For `O=C(/C=C/c1ccc(Cl)cc1)c1cccc(OCCCOc2cccc(C(=O)/C=C/c3ccc(Cl)cc3)c2)c1`, the growth in [1] was 107%; in [2] it was 107%; in [3], 103%; in test [4], 86.1%; in test [5], 95.6%; in test [6], 99.6%. Also, the growth is 95.4% in [7]; 94.9% in test [8]; 92.9% in test [9]; 93.3% in test [10]; 32.8% in [11]; -8.57% (active) in test [12]. The growth in [13] was 99.3%; in test [14], 113%; in test [15] it was 100%; in test [16], 108%; in [17], 95.4%; in [18], 106%. Also, the growth in test [19] is 105%.

For `COc1ccc(CCN(CC(=O)N(CC(N)=O)C2CCC[C@@H]2OCc2ccccc2)C(=O)CN(C(=O)CN(CCc2ccc(Cl)cc2)C(=O)CN(C(=O)CN(C)Cc2ccccc2F)[C@H](C)C2CCCCC2)[C@H](C)C2CCCCC2)cc1OC` (some centres not stated), the growth in test [1] was 1.88% (active); in test [2] it was 30.8%; in test [3], 35.3%; in test [4], 37.3%; in [5], 15.6%; in test [6] it was 28.8%. The growth is 94.7% in test [7]; 32% in test [8]; 7.58% (active) in [9]; -37% (active) in test [10]; -0.194% (active) in test [12]; 32.2% in [13]. Further, the growth in test [14] was 49.2%; in test [20], 48.9%; in [15], 38.4%; in [16], 43.4%; in test [17], 32.5%; in test [18] it was 64.3%. The growth in test [19] was 79.2%.

Regarding `C=C1CC[C@@H]2C(C)(C)[C@@H](O)CC[C@@]2(C)[C@@H]1COc1ccc2ccc(=O)oc2c1`, the growth in [1] is 88.3%; in test [2] it was 60.3%; in [3], 74.9%; in [4] it was 52.6%; in test [5], 95%; in test [6], 80.1%. The growth in test [7] was 73.5%; in [8] it was 68.9%; in test [9], 60.8%; in test [10], 47.4%; in test [12], 50.7%; in test [13], 83.4%. For the same compound, the growth in test [14] is 117%; in [20], 67.5%; in test [15], 112%; in test [16] it was 95.3%; in test [17], 78.3%; in [18], 101%. Besides, in [19], the growth was 61.7%.

With `O=c1nc(-c2ccccc2)c2cc(-c3ccc(C(F)(F)F)nc3)ccc2[nH]1`, the growth in [1] was 103%; in test [2] it was 97.8%; in test [3] it was 102%; in test [4] it was 75.8%; in test [5], 99.9%; in test [6], 96.5%. The growth in test [7] was 93.1%; in test [8], 104%; in test [9] it was 46.5%; in test [10], 83.3%; in test [11], 93.2%; in test [12], 91.3%. For the same compound, the growth in [13] was 106%; in test [14], 97.6%; in [15], 105%; in test [16], 111%; in test [17] it was 96%; in test [18], 95.7%. For the same compound, in test [19], the growth was 98.4%.

For `CN1C(=O)/C(=C/c2ccc(C(=O)Nc3ncc(Cc4cccc(Cl)c4)s3)cc2)SC1=S`, the growth in test [1] was 91.7%; in [2], 55.9%; in test [3], 84.2%; in test [4] it was 55.6%; in [5], 56%; in [6], 33.2%. Besides, the growth in test [7] is 26.3%; in test [8], 74.9%; in test [9], 69.3%; in test [10], 52.4%; in [11] it was 85.2%; in test [12] it was 60.8%. For the same compound, the growth in test [13] is 64.1%; in test [14], 61.8%; in test [15], 72.1%; in test [16], 61.9%; in test [17] it was 69%; in test [18], 74.6%. For the same compound, in [19], the growth was 56.9%.

Take `O=C(N=Nc1c(O)[nH]c2ccccc12)Nc1ccc(F)cc1`: the growth in [1] is 102%; in [2], 94.3%; in test [3], 94.6%; in test [4], 72.8%; in test [5], 113%; in [6] it was 92.8%. Moreover, the growth was 81.5% in test [7]; 102% in test [8]; 95.4% in test [9]; 92.5% in [10]; 84.2% in test [11]; 91% in test [12]. Also, the growth in test [13] is 96.7%; in test [14] it was 90.4%; in test [15], 80.5%; in test [16], 85.2%; in test [17], 102%; in test [18], 96.2%. Further, the growth in [19] is 104%.

As to `C/C(=N\O)c1ccc(NC(=O)CSc2nnc(-c3cc(-c4ccc(S(N)(=O)=O)cc4)nc4ccccc34)n2-c2ccccc2)cc1`, the growth in test [1] is 84%; in [2], 77.3%; in [3] it was 78.6%; in test [4] it was 85.3%; in [5], 80.8%; in test [6] it was 95.9%. In addition, the growth was 55.6% in test [7]; 39.7% in test [8]; 40.5% in [9]; 32.3% in test [10]; 24.2% in test [11]; 34.4% in test [12]. In addition, the growth was 59.4% in test [13]; 96.6% in test [14]; 108% in [15]; 63% in test [16]; 78% in test [17]; 61.7% in [18]. Further, the growth in test [19] is 98.9%.

With `COc1cccc(NCc2nnc(Nc3ccc(Cl)cc3)c3ccccc23)c1`, the growth was -34.4% (active) in [1]; -0.284% (active) in [2]; 14.5% in test [3]; -42.5% (active) in test [4]; -40.9% (active) in test [5]; -5.35% (active) in test [6]. The growth is 9.01% (active) in test [7]; -26.8% (active) in test [8]; -4.42% (active) in [9]; -27.2% (active) in test [10]; -24.5% (active) in test [11]; -28.1% (active) in test [12]. Further, the growth in test [13] is 3.02% (active); in test [14], 8.44% (active); in test [15], -11.9% (active); in test [16] it was 1.51% (active); in test [17] it was -53.6% (active); in [18], 0.542% (active). Further, the growth in test [19] is -5.42% (active).

For the origin of these results see PubChem BioAssay (NCI).
